Experimental data as given in PubChem BioAssay AID1259343 (VanderVen Lab, College of Veterinary Medicine, Cornell …, 2017).
Screen size: about 6,200 compounds; about 2,900 (47%) were called active. Cut-off read from the data, not from the text of the source: active = inhibition above about 50%; inactive = the rest. So high a share suggests a set chosen from earlier hits. The list shows a part of the results.

Test: Mycobacterium tuberculosis growth inhibition, primary screen (AID 1259343)
Details: inhibition: at 10 µM, active compounds read high; outcome: 10 uM

SMILES	inhibition
CCc1ncc(CN2CCC(C(=O)Nc3ccc(Oc4ccccc4F)cc3)CC2)cn1	86.1% (active)
COc1cccc(-c2cc3c(Nc4ccc5c(c4)OCCO5)nccc3n2C)c1	61.1% (active)
Cn1cc(C=NNc2ccccc2)c2ccccc21	-30.1% (inactive)
CCCc1cnc(Nc2nc(C(N)Cc3ccc(C(F)(F)F)cc3)cs2)nc1 (stereo unspecified)	50.7% (active)
Cc1cc(Oc2ccc3c(C4CC4)noc3n2)ccc1F	58.7% (active)
Cc1cccc(NC(=O)c2n[nH]c([N+](=O)[O-])c2Br)c1C	86.8% (active)
CC(=O)Nc1cccc(CNc2ccc(Br)cn2)c1	2.55% (inactive)
O=C(c1cccc(OC(F)F)c1)N1CCN(Cc2ccc(-c3noc(-c4ccco4)n3)cc2)CC1	91.3% (active)
CCC(C)[C@H]1O[C@]2(CC[C@@H]1C)C[C@@H]1C[C@@H](C/C=C(\C)[C@@H](OC3C[C@H](OC)C(O[C@H]4C[C@H](OC)[C@@H](O)[C@H](C)O4)[C@H](C)O3)[C@@H](C)/C=C/C=C3\CO[C@@H]4[C@H](O)C(C)=C[C@@H](C(=O)O1)[C@]34O)O2 (stereo partly specified)	67.3% (active)
Cc1cc(Cl)ccc1OC(C)c1nnc(SCCC2CCCCC2)o1 (stereo unspecified)	10.5% (inactive)
Cc1[nH]nc(C(=O)N(Cc2cccc(F)c2)CC2CCCO2)c1Br (stereo unspecified)	-6.44% (inactive)
CC(C)(CNC(=O)c1ccccn1)c1ccccc1	65.7% (active)
CC(C)c1cc(=O)[nH]c(-n2nc(-c3cccs3)cc2NC(=O)c2cccs2)n1	99.1% (active)
Cc1cc(=O)[nH]c(-n2nc(C)cc2NC(=O)C23CC4CC(CC(C4)C2)C3)n1	99.3% (active)
CN(C)c1c(Cl)cccc1NC(=O)c1cc(C2CC2)[nH]n1	19.5% (inactive)
COc1ccccc1OC(C)c1nc(Cc2cccc(C(F)(F)F)c2)no1 (stereo unspecified)	36.2% (inactive)
CC(O)CNc1ncnc2c1c(-c1ccccc1)cn2-c1ccc(Cl)cc1 (stereo unspecified)	99.4% (active)
Cc1csc(NC(=O)c2ccnc(N(C)C)c2)n1	-4.65% (inactive)
Oc1cccc2c(NC(=S)NC3CC4CCC3C4)cccc12 (stereo unspecified)	23.4% (inactive)
CCOC(=O)NC(n1ccnc1)C(F)(F)C(F)(F)C(F)(F)C(F)F (stereo unspecified)	15.8% (inactive)
Nc1nccnc1C(=O)NCCSCc1ccsc1	-5.01% (inactive)
O=C(O)CCN(Cc1ccco1)c1nc(-c2cccc(Br)c2)nc2ccccc12	2.99% (inactive)
O=C1CSC(=NN=C2NC(=O)C(CC(=O)Nc3ccc(Br)cc3)S2)N1 (stereo unspecified)	18.9% (inactive)
CS(=O)(=O)Nc1c(Cl)c(Cl)c(Cl)c(Cl)c1Cl	84% (active)
O=c1c2cc(-c3cccs3)nn2ccn1Cc1nc(-c2ccccc2)no1	4.57% (inactive)
CCOC(=O)CNc1c(-c2ccc(C(F)(F)F)cc2)nc2ccc(Br)cn12	24.2% (inactive)

SMILES	inhibition
CCCc1ccc(C(O)c2ncc(-c3ccccc3C)[nH]2)cc1 (stereo unspecified)	78% (active)
CC(=O)c1cc(CN2CCC(C(=O)Nc3ccc(Oc4ccccc4)nc3)CC2)cs1	63.2% (active)
COc1cccc(Nc2nc(C(N)Cc3ccc(C(F)(F)F)cc3)cs2)n1 (stereo unspecified)	75.8% (active)
Cc1nc2cc(OCc3cc(C(=O)NCc4cc(F)ccc4C)no3)ccc2s1	22.2% (inactive)
COc1ccc(NC(=O)c2ccc3c(c2)CCCC3)c(OC)c1	10.4% (inactive)
CCc1ccccc1Oc1nc(NC(C)C)nc2ccsc12	31.8% (inactive)
O=S(=O)(Nc1cc(Cl)ccc1Cl)c1ccc(Cl)cc1	64.6% (active)
N#Cc1cccc(S(=O)(=O)Nc2cc(C(F)(F)F)ccc2-n2cccn2)c1	33.2% (inactive)
CCOc1ccc(C=C2N=C(C(C)(C)C)OC2=O)cc1OC	23.4% (inactive)
CC1NC(=S)N(c2cccc(Oc3ccncc3)c2)C1=O (stereo unspecified)	11.8% (inactive)
CS(=O)(=O)c1nc(-c2cccs2)cc(C(F)(F)F)n1	101% (active)
c1ccc(-c2cn3c(n2)CCc2ccc4cccnc4c2-3)cc1	16.6% (inactive)
Oc1ccc(C=NNC(=S)NCC2CCCO2)c(O)c1 (stereo unspecified)	101% (active)
Clc1cccc(COc2ccc3c(C4CC4)noc3n2)c1	76.8% (active)
CCc1ccc(-c2cc(C(=O)N=Nc3c(O)[nH]c4ccccc34)[nH]n2)cc1	18.3% (inactive)
Cc1nc(-c2cccc(F)c2)nc(N2CCNCC2)c1Cc1ccccc1	66.1% (active)
CCc1ncc(CN2CCCC(C(=O)Nc3cccc(-c4ccc(F)cc4)c3)C2)cn1 (stereo unspecified)	77% (active)
CN(Cc1ccccc1C(F)(F)F)c1ncc(C(N)=O)cc1Cl	39.2% (inactive)
Cc1ccc(C)c(N2CCN(C(=O)c3ccc4c(=O)nc5c(-c6ccccc6)n[nH]n5c4c3)CC2)c1	46.6% (inactive)
CC(NC(=O)C1CC(c2cccc(F)c2)=NO1)c1ccc(F)cc1F (stereo unspecified)	84.1% (active)
Cc1cccc(-c2ccc(NC(=O)C3CCN(C(=O)c4cscn4)CC3)cc2)c1	93% (active)
NC(Cc1ccccc1)c1csc(Nc2cc(Oc3ccccc3)ncn2)n1 (stereo unspecified)	inactive
CN(Cc1cccs1)C(=O)c1cc2c(cc1O)CCCC2	67.8% (active)
Oc1ccccc1OCc1nc2ccccc2s1	54.7% (active)
CC(C)(C)c1cc(C(=O)CCN2CCOCC2)cc(C(C)(C)C)c1O	102% (active)
